Values joined by “and” are separate entries in the source; they are usually repeats but may differ in a detail not shown here. Equal values may be shown once. Inconclusive results are not listed. Active and inactive are the calls of the source. The call rests on the fitted dose curve; in most records, active means well fitted curve in the direction sought with a large enough effect; inconclusive means small, poorly fitted or top-dose-only effect, or another doubt; inactive means no such curve, though single readings can be large; an effect the other way counts as inactive or inconclusive.
How the values were obtained:
[1] = Quantitative High-Throughput drug screen in 47 multiple myeloma cell lines against the NCATS MIPE library collection: KMS12PE_JCRB cell viability assay (AID 1918972); further: nearly all actives have a fitted effect of over 30% in size; further: potency means the concentration at half of the fitted maximal effect
Summary of the method: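 Myeloma cells (500 per well) were exposed to MIPE 4.0 compounds by pin transfer and incubated 48 hours at 37C, 5% CO2. Viability was read as ATP by CellTiter-Glo luminescence, normalised to DMSO (100%) and media-only (0%) wells.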

[2] = Quantitative High-Throughput drug screen in 47 multiple myeloma cell lines against the NCATS MIPE library collection: KMS21BM_JCRB cell viability assay (AID 1918974); conditions: ATP luminescence, 48 h; viability: at 45.8 µM (top of the series) unless noted
Summary of the method: (§1)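 Steps: seed 500 cells per well; pin-transfer MIPE 4.0 library; incubate 48 h at 37C, 5% CO2, humidified; add CellTiter-Glo, 5 min room temperature; read luminescence.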

[3] = Quantitative High-Throughput drug screen in 47 multiple myeloma cell lines against the NCATS MIPE library collection: KMS26_JCRB cell viability assay (AID 1918975); further: nearly all actives have a fitted effect of over 45% in size; further: potency means the concentration at half of the fitted maximal effect
Summary of the method: as §1

[4] = Quantitative High-Throughput drug screen in 47 multiple myeloma cell lines against the NCATS MIPE library collection: MOLP8_DSMZ cell viability assay (AID 1918977); further: nearly all actives have a fitted effect of over 45% in size; further: potency means the concentration at half of the fitted maximal effect
Summary of the method: (§2)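 Myeloma cells (500/well) treated with MIPE 4.0 compounds for 48 h at 37 °C, 5% CO2. Viability read as ATP via CellTiter-Glo luminescence after 5 min at RT; DMSO-only wells = 100%, media-only = 0% viability.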

[5] = Quantitative High-Throughput drug screen in 47 multiple myeloma cell lines against the NCATS MIPE library collection: NCIH929_DSMZ cell viability assay (AID 1918978); further: nearly all actives have a fitted effect of over 35% in size; further: potency means the concentration at half of the fitted maximal effect
Summary of the method: as §2

[6] = Quantitative High-Throughput drug screen in 47 multiple myeloma cell lines against the NCATS MIPE library collection: LP1_DSMZ cell viability assay (AID 1918982); further: nearly all actives have a fitted effect of over 35% in size; further: potency means the concentration at half of the fitted maximal effect
Summary of the method: as §2

[7] = Quantitative High-Throughput drug screen in 47 multiple myeloma cell lines against the NCATS MIPE library collection: OPM1_PLB cell viability assay (AID 1918989); further: nearly all actives have a fitted effect of over 40% in size; further: potency means the concentration at half of the fitted maximal effect
Summary of the method: as §2

[8] = Quantitative High-Throughput drug screen in 47 multiple myeloma cell lines against the NCATS MIPE library collection: XG6_PLB cell viability assay (AID 1919865); further: nearly all actives have a fitted effect of over 40% in size; further: potency means the concentration at half of the fitted maximal effect
Summary of the method: as §2

[9] = Quantitative High-Throughput drug screen in 47 multiple myeloma cell lines against the NCATS MIPE library collection: MM1S_ATCC cell viability assay (AID 1918980); further: nearly all actives have a fitted effect of over 45% in size; further: potency means the concentration at half of the fitted maximal effect
Summary of the method: as §2

[10] = Quantitative High-Throughput drug screen in 47 multiple myeloma cell lines against the NCATS MIPE library collection: MM1R_ATCC cell viability assay (AID 1918981); further: nearly all actives have a fitted effect of over 35% in size; further: potency means the concentration at half of the fitted maximal effect
Summary of the method: as §2

[11] = Quantitative High-Throughput drug screen in 47 multiple myeloma cell lines against the NCATS MIPE library collection: KMS28PE_JCRB cell viability assay (AID 1918983); further: nearly all actives have a fitted effect of over 35% in size; further: potency means the concentration at half of the fitted maximal effect
Summary of the method: as §2

[12] = Quantitative High-Throughput drug screen in 47 multiple myeloma cell lines against the NCATS MIPE library collection: U266_ATCC cell viability assay (AID 1919864); further: nearly all actives have a fitted effect of over 35% in size; further: potency means the concentration at half of the fitted maximal effect
Summary of the method: as §2

[13] = Quantitative High-Throughput drug screen in 47 multiple myeloma cell lines against the NCATS MIPE library collection: MMM1_PLB cell viability assay (AID 1918976)
Summary of the method: as §2

[14] = Quantitative High-Throughput drug screen in 47 multiple myeloma cell lines against the NCATS MIPE library collection: OCIMY1_PLB cell viability assay (AID 1918979); further: nearly all actives have a fitted effect of over 35% in size; further: potency means the concentration at half of the fitted maximal effect
Summary of the method: as §2

[15] = Quantitative High-Throughput drug screen in 47 multiple myeloma cell lines against the NCATS MIPE library collection: OCIMY7_PLB cell viability assay (AID 1918987); further: potency means the concentration at half of the fitted maximal effect; nearly all actives have a fitted effect of over 65% in size
Summary of the method: as §2

[16] = Quantitative High-Throughput drug screen in 47 multiple myeloma cell lines against the NCATS MIPE library collection: OCIMY5_PLB cell viability assay (AID 1918988); further: nearly all actives have a fitted effect of over 65% in size; further: potency means the concentration at half of the fitted maximal effect
Summary of the method: as §2

[17] = Quantitative High-Throughput drug screen in 47 multiple myeloma cell lines against the NCATS MIPE library collection: KMS34_JCRB cell viability assay (AID 1918985); further: nearly all actives have a fitted effect of over 40% in size; further: potency means the concentration at half of the fitted maximal effect
Summary of the method: as §2

[18] = Quantitative High-Throughput drug screen in 47 multiple myeloma cell lines against the NCATS MIPE library collection: SKMM1_PLB cell viability assay (AID 1919863); conditions: SKMM1 myeloma viability, CellTiter-Glo ATP, 48 h; viability: stronger effect = lower value; further: nearly all actives have a fitted effect of over 35% in size; further: potency means the concentration at half of the fitted maximal effect
Summary of the method: as §2

[19] = Quantitative High-Throughput drug screen in 47 multiple myeloma cell lines against the NCATS MIPE library collection: L363_DSMZ cell viability assay (AID 1918984); further: nearly all actives have a fitted effect of over 40% in size
Summary of the method: as §2

OC(CN1CCC(Cc2ccc(F)cc2)CC1)c1ccc(Cl)cc1 (stereo not given)
inactive: Potency [1] | Potency [2] | Potency [3] | Potency [4] | Potency [5] | Potency [6] | Potency [7] | Potency [8]

COc1cc(F)c(F)c(Nc2ccc(I)cc2F)c1NS(=O)(=O)C1(C[C@H](O)CO)CC1
active: Potency [1] 16.6 µM | Potency [3] 13.2 µM | Potency [5] 18.7 µM | Potency [9] 16.6 µM | Potency [10] 10.5 µM | Potency [11] 5.26 µM | Potency [7] 11.8 µM | Potency [12] 16.6 µM

Cc1cc2c(F)c(Oc3ncnn4cc(OC[C@@H](C)O)c(C)c34)ccc2[nH]1
inactive: Potency [1] | Potency [14]
active: Potency [13] 2.09 µM | Potency [5] 18.7 µM | Potency [9] 16.6 µM | Potency [11] 20.9 µM | Potency [12] 23.5 µM | Potency [8] 0.743 µM

CC(=O)NC(C)c1ccc(Oc2ccc(OC(C)C)cc2)cc1 (stereo not given)
inactive: Potency [12]
active: Potency [1] 5.9 µM | Potency [4] 18.7 µM | Potency [5] 10.5 µM | Potency [14] 14.8 µM | Potency [11] 18.7 µM | Potency [15] 2.35 µM | Potency [16] 16.6 µM

COc1nc(-c2ccc3c(c2)OCO3)n(-c2ccc(NC(=O)CSc3ccccc3)cc2)n1
inactive: Potency [1] | Potency [5] | Potency [14] | Potency [10] | Potency [6] | Potency [17] | viability [18] 123% | Potency [8]
active: Potency [3] 11.8 µM | Potency [11] 14.8 µM | Potency [12] 5.26 µM

C#Cc1cccc(Nc2ncnc3cc(OCCOC)c(OCCOC)cc23)c1
inactive: Potency [14]
active: Potency [1] 2.09 µM | Potency [13] 0.59 µM | Potency [5] 7.43 µM | Potency [9] 9.35 µM | Potency [17] 11.8 µM | Potency [15] 0.833 µM | Potency [16] 5.9 µM | Potency [12] 13.2 µM | Potency [8] 0.0833 µM

CCOc1ccc(Cc2cc([C@@H]3O[C@H](CO)[C@@H](O)[C@H](O)[C@@H]3O)ccc2Cl)cc1
active: Potency [1] 26.4 µM | Potency [15] 3.72 µM | Potency [7] 14.8 µM | Potency [8] 3.32 µM
inactive: Potency [3] | Potency [5] | Potency [14] | Potency [10] | Potency [6] | Potency [11] | Potency [17] | Potency [16] | Potency [12]

O=C(C1CC1)N1CC[C@@H](Cn2c(-c3ccc(-c4ccc5occc5c4)cc3)nc3cnccc32)C1
active: Potency [1] 29.6 µM | Potency [6] 10.5 µM | Potency [16] 4.18 µM
inactive: Potency [5] | Potency [14] | Potency [9] | Potency [11] | viability [18] 107%

OCCn1cc(-c2cnc3nnn(Cc4ccc5ncccc5c4)c3n2)cn1
inactive: Potency [5] | Potency [6] | Potency [11] | Potency [7] | Potency [8]
active: Potency [1] 20.9 µM | Potency [9] 9.35 µM | Potency [10] 18.7 µM | Potency [16] 9.35 µM | Potency [18] 16.6 µM | Potency [12] 2.09 µM

CCOC(=O)N1CCC(=C2c3ccc(Cl)cc3CCc3cccnc32)CC1
inactive: Potency [1] | Potency [19]
active: Potency [3] 18.7 µM | Potency [5] 7.43 µM | Potency [9] 29.6 µM | Potency [17] 26.4 µM | Potency [16] 20.9 µM | Potency [18] 20.9 µM | Potency [12] 33.2 µM

COc1ccc([C@@H]2CC(=O)c3c(O)cc(O[C@@H]4O[C@H](CO[C@@H]5O[C@@H](C)[C@H](O)[C@@H](O)[C@@H]5O)[C@@H](O)[C@H](O)[C@@H]4O)cc3O2)cc1O
inactive: Potency [1] | Potency [5] | Potency [14] | Potency [10] | Potency [6] | Potency [11] | Potency [19] | Potency [17] | Potency [7] | viability [18] 111% and 110% | Potency [12]
active: Potency [16] 13.2 µM | Potency [8] 5.9 µM

O=C(O)COCCN1CCN(C(c2ccccc2)c2ccc(Cl)cc2)CC1 (stereo not given)
active: Potency [13] 14.8 µM
inactive: Potency [1] | Potency [4] | Potency [14] | Potency [9] | Potency [10] | Potency [17] | Potency [16] | viability [18] 122% | Potency [12] | Potency [8]

NCCc1ccc(O)c(O)c1
active: Potency [1] 20.9 µM | Potency [4] 20.9 µM | Potency [9] 20.9 µM | Potency [6] 8.33 µM | Potency [17] 8.33 µM | Potency [16] 20.9 µM | Potency [12] 23.5 µM

O=C(O)CCc1ccc(NCc2cccc(Oc3ccccc3)c2)cc1
inactive: Potency [1] | Potency [4] | Potency [5] | Potency [9] | Potency [10] | Potency [6] | Potency [11] | Potency [19] | Potency [17] | Potency [16] | viability [18] 111% | Potency [8]

O=C1CCCC2=C1C(c1[nH]ncc1Cl)N=C(Nc1nc3ccccc3o1)N2 (stereo not given)
active: Potency [1] 1.87 µM | Potency [5] 5.9 µM | Potency [16] 23.5 µM | Potency [7] 10.5 µM | Potency [18] 10.5 µM | Potency [12] 14.8 µM | Potency [8] 23.5 µM
inactive: Potency [14] | Potency [10] | Potency [11]

CC(C)(N)C(=O)N[C@H](COCc1ccccc1)C(=O)N1CCC2(CC1)CN(S(C)(=O)=O)c1ccccc12
inactive: Potency [1]
active: Potency [3] 0.0264 µM | Potency [9] 23.5 µM | Potency [10] 18.7 µM | Potency [6] 16.6 µM | Potency [11] 18.7 µM | Potency [17] 14.8 µM | Potency [16] 16.6 µM

Cc1ccccc1C(OCCN(C)C)c1ccccc1 (stereo not given)
inactive: Potency [1] | Potency [4] | Potency [5] | Potency [14] | Potency [9] | Potency [10] | Potency [6] | Potency [19] | Potency [7] | Potency [12]

From PubChem BioAssay (NCATS)
